Measured values published in the supplement of paper PMC10849652.
Targets with a hit are over-represented here; the source holds about 7,900 in all. About 0.6% of all pairs of compound and target were hits. Unmarked numbers belong to inactive results.

Legend:
Experiment in all cases: log2 fold change, soluble protein after heating vs DMSO (PISA); higher = thermal stabilisation; K562 cells, 10 uM, 30 min; active = over 0.2 and 3.5 SD of the protein, either way, in both replicates (recomputed)
[1] = compound: CN1CCN(CCOc2cc(OC3CCOCC3)c3c(Nc4c(Cl)ccc5c4OCO5)ncnc3c2)CC1 [saracatinib]
Outline: (§1)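 Aliquots of K562 cells (2×10^6 cells/mL) treated with 10 μM compound for 30 min were heated for 3 min over 48°C-58°C. After pooling and extraction in PBS with 0.5% NP-40 at 4°C, soluble protein from a 21,000xg, 90 min spin was quantified by TMTpro 16plex LC-MS/MS with channel sums equalised. Thermal stability is expressed against control samples, from duplicates, as a log2 fold change.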

[2] = compound: CN1CCN(c2nc(C3=C(c4c[nH]c5ccccc45)C(=O)NC3=O)c3ccccc3n2)CC1 [sotrastaurin]
Outline: as §1

[3] = compound: CN1CC[C@H](c2c(O)cc(O)c3c(=O)cc(-c4ccccc4Cl)oc23)[C@H](O)C1 [alvocidib]
Outline: as §1

[4] = compound: CN1CCc2c(c3ccccc3n2Cc2ccc(C(=O)NO)cc2)C1 [Tubastatin A]
Outline: as §1

[5] = compound: CNC(=O)C1=CC=CC=C1NC2=NC(=NC=C2Cl)NC3=C(C=C(C=C3)N4CCOCC4)OC
Outline: as §1

[6] = compound: CNC(=O)c1ccc(Nc2ncc(C(F)(F)F)c(NCc3nccnc3N(C)S(C)(=O)=O)n2)cc1 [defactinib]
Outline: as §1

[7] = compound: CNCc1ccc(-c2[nH]c3cc(F)cc4c3c2CCNC4=O)cc1 [rucaparib]
Outline: as §1

[8] = compound: CNc1nc(-c2ccc3c(N)n[nH]c3c2)cc(N2C[C@@H](C(=O)NC3CCCCC3)CC[C@H]2C)n1
Outline: as §1

[9] = compound: COC(=O)N[C@@H](C)CNc1nccc(-c2cn(C(C)C)nc2-c2cc(Cl)cc(NS(C)(=O)=O)c2F)n1 [encorafenib]
Outline: as §1

[10] = compound: COC(=O)[C@H](CCSC)NC(=O)C1=C(C=C(C=C1)NC[C@H](CS)N)C2=CC=CC=C2
Outline: as §1

Sequence of UniProt P42574 (P42574 whole entry, looked up): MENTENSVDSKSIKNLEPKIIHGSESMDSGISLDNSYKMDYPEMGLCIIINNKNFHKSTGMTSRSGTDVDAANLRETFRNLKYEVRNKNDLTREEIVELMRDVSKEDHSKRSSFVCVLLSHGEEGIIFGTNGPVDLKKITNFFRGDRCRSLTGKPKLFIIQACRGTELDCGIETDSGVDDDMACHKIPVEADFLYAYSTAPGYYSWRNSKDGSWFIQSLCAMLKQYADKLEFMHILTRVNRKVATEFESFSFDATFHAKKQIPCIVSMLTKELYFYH
Sequence of UniProt Q10570 (Q10570 whole entry, looked up): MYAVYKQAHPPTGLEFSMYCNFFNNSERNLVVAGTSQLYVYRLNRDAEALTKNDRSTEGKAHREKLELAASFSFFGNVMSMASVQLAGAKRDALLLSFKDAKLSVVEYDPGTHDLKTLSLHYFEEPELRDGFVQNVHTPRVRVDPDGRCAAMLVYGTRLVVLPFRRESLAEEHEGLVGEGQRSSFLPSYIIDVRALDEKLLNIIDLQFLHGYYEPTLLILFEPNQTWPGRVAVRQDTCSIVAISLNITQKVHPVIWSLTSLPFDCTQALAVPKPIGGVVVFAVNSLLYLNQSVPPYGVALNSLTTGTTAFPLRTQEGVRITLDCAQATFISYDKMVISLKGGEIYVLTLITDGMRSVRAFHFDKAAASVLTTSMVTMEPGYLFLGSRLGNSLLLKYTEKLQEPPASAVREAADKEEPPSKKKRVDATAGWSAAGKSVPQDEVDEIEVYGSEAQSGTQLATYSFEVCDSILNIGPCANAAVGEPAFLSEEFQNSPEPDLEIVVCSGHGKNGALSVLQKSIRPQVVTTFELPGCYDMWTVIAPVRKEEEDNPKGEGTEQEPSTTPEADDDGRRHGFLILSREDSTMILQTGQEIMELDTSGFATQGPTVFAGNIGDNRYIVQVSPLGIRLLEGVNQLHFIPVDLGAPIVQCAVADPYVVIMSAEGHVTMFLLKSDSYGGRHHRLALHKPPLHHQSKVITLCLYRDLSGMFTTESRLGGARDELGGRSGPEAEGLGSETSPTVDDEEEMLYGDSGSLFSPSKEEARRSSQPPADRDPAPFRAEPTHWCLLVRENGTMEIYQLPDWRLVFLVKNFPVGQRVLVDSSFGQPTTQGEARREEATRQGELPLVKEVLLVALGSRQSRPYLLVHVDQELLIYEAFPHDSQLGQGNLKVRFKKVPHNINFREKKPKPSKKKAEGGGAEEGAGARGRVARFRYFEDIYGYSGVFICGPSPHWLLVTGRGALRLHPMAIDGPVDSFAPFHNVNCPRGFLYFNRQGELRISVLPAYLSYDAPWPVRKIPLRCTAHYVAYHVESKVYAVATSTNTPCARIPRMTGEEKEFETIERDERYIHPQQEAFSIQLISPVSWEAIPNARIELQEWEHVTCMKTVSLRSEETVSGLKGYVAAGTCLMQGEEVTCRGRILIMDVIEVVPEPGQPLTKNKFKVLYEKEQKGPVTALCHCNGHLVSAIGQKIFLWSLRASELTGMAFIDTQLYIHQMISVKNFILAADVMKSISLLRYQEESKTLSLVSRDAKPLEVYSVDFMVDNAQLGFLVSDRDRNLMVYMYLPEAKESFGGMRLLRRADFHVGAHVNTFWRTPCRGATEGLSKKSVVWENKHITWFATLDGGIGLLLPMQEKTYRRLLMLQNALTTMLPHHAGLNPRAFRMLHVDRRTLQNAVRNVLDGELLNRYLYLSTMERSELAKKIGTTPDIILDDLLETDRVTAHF
Sequence of UniProt P41240 (P41240 whole entry, looked up): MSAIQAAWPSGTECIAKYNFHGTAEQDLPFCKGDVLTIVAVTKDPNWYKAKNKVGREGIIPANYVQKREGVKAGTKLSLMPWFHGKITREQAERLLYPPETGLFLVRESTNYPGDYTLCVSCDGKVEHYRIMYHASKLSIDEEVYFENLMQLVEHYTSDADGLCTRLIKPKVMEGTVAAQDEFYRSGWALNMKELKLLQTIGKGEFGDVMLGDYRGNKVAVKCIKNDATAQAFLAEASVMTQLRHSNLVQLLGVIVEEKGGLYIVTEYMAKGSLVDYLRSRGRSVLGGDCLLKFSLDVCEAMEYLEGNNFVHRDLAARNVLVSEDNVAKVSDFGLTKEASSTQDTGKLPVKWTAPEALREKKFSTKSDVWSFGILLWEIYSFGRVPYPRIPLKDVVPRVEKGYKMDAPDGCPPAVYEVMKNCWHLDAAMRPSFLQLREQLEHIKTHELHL
Sequence of UniProt P83916 (P83916 whole entry, looked up): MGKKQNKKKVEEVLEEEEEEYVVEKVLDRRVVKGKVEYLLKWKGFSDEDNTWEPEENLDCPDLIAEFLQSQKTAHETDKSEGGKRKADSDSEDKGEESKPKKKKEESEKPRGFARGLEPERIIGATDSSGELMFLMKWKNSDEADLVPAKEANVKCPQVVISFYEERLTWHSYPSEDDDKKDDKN
Sequence of UniProt Q9Y5S2 (Q9Y5S2 whole entry, looked up): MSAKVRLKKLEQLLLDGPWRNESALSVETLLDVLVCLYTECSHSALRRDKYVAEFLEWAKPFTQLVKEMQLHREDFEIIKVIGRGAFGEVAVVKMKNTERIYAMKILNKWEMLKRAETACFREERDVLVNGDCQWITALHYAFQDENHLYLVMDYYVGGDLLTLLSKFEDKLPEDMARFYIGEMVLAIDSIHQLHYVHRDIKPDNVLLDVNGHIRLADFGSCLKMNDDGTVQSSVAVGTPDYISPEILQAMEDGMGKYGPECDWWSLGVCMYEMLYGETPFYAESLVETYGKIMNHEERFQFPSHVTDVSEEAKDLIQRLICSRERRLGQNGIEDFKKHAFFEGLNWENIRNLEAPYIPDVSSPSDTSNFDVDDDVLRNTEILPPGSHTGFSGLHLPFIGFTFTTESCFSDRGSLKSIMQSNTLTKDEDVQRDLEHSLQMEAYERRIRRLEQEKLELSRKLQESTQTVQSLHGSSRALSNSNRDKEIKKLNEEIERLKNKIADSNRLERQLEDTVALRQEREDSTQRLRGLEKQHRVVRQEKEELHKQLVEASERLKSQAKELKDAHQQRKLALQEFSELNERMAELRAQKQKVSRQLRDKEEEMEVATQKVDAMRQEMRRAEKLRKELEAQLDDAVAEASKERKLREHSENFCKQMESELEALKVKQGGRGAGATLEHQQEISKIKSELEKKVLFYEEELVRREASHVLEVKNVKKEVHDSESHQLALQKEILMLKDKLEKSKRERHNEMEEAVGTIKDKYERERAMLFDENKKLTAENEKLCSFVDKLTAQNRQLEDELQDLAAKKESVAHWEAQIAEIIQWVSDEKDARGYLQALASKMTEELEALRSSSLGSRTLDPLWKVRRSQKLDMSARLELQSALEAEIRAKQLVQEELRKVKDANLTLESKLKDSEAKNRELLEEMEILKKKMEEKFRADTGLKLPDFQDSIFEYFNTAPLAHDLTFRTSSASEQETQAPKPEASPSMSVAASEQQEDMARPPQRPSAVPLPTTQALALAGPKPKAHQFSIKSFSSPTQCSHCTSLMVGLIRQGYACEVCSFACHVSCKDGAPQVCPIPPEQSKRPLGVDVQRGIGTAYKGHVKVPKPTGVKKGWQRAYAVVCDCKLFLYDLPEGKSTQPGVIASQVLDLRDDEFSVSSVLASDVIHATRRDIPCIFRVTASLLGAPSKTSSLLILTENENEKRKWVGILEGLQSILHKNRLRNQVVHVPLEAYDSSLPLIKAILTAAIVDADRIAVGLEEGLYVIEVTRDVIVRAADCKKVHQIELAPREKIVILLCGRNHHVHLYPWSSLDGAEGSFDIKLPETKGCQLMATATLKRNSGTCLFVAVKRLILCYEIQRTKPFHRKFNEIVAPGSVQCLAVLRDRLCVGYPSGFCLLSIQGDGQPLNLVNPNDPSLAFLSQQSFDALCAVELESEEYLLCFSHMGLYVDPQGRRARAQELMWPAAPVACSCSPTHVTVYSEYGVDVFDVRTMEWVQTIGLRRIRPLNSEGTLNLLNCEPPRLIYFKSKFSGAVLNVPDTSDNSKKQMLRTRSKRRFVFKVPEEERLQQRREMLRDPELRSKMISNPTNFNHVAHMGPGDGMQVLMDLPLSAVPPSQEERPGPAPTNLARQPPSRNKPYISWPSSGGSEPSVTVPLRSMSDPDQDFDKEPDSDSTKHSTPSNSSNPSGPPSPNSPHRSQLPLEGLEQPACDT
Sequence of UniProt P10606 (P10606 whole entry, looked up): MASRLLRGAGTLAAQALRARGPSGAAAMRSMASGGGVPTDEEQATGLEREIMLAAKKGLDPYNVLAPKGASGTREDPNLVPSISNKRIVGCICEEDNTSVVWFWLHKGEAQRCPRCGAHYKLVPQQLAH
Sequence of UniProt Q7L3B6 (Q7L3B6 whole entry, looked up): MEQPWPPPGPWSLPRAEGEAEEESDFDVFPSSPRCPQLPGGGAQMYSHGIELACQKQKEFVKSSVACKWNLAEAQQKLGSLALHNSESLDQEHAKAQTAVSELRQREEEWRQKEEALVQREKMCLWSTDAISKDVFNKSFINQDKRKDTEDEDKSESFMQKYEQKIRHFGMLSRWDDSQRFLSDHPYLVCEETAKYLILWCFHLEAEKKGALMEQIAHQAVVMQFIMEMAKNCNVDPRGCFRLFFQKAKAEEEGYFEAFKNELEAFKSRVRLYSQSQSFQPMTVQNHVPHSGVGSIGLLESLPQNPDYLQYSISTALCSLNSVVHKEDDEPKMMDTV
Sequence of UniProt A6NHX0 (A6NHX0 whole entry, looked up): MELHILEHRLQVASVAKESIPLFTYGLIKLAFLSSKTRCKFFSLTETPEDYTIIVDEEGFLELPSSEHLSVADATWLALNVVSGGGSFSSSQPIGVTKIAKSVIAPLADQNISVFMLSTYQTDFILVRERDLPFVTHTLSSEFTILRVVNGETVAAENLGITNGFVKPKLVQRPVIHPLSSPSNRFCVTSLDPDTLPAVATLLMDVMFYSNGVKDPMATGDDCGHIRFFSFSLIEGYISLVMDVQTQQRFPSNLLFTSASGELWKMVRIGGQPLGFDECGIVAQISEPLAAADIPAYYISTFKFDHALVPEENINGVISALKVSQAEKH
Sequence of UniProt Q5JTJ3 (Q5JTJ3 whole entry, looked up): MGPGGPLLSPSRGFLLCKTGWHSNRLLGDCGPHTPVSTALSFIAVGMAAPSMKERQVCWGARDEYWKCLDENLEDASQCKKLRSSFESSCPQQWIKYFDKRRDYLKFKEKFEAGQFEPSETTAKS

Target	log2 fold change [1]	log2 fold change [2]	log2 fold change [3]	log2 fold change [4]	log2 fold change [5]	log2 fold change [6]	log2 fold change [7]	log2 fold change [8]	log2 fold change [9]	log2 fold change [10]
CLUH, A0A494C0R8	-0.037	-0.058	-0.009	-0.088	0.09	-0.068	0.16	0.138	0.032	0.102
CDC42BPB (UniProt Q9Y5S2)	-0.089	-0.152	0.009	0.055	0.021	-0.119	0.146	-0.046	-0.029	-0.032
CSTF2 (UniProt P33240)	-0.02	0.105	0.045	-0.064	-0.023	0.023	0.034	-0.092	-0.08	-0.028
CSK (UniProt P41240)	-0.01	-0.069	-0.102	0.048	0.097	-0.105	-0.008	0.007	0.013	-0.048
C4orf33 (UniProt Q8N1A6)	-0.027	-0.091	-0.07	-0.024	0.048	-0.071	0.091	0.013	-0.076	0.042
CAD (UniProt P27708)	-0.112	0.022	0.076	-0.044	-0.211	0.097	0.132	0.052	0.052	-0.051
CLCN3 (UniProt P51790)	0	0.021	-0.048	-0.14	0.019	0.004	-0.055	-0.057	0.021	-0.06
CMTR1 (UniProt Q8N1G2)	0.009	0.018	-0.053	-0.052	0.045	-0.026	0.003	0.099	0.06	-0.091
CDK9 isoform 2 (UniProt P50750)	-0.028	-0.018	0.405 (active)	0.01	-0.07	0.03	0.084	0.036	0.079	-0.091
CPSF6 isoform 2 (UniProt Q16630)	-0.014	0.031	-0.128	0.015	-0.217	-0.009	0.016	0.008	-0.043	0.007
CAMKK2 (UniProt Q96RR4)	0.03	-0.042	0.048	0.105	0.36	-0.104	-0.084	-0.101	0.057	0.057
CHAC2 (UniProt Q8WUX2)	-0.016	-0.028	-0.075	-0.02	-0.02	-0.07	0.122	-0.05	0.237	0.025
COPS3 (UniProt Q9UNS2)	-0.016	0.02	-0.019	-0.025	-0.021	-0.023	-0.037	-0.013	-0.003	0.033
CRLS1 (UniProt Q9UJA2)	0.144	-0.282	0.02	-0.079	0.043	-0.088	-0.088	-0.052	0.004	0.067
CBX1 (UniProt P83916)	0.073	-0.037	-0.026	0.035	-0.018	-0.143	-0.01	-0.02	-0.043	0
CTBS (UniProt Q01459)	0.081	-0.245	0.029	0.038	0.023	-0.082	0.055	-0.132	-0.093	-0.038
CPSF1 (UniProt Q10570)	0.024	-0.01	0.045	-0.02	-0.05	0.038	0.018	-0.061	-0.048	-0.032
COA6 isoform 2 (UniProt Q5JTJ3)	0.175	0.063	0.012	0.07	0.354	-0.022	-0.068	0.138	-0.055	0.072
CRYM-AS1 (UniProt A6NIL9)	-0.092	-0.041	0.063	0.119	-0.347	-0.065	-0.356	0.103	0.024	-0.078
CETN3 (UniProt O15182)	-0.027	-0.022	0.013	0.015	0.128	-0.008	-0.006	-0.003	-0.021	0.082
CHCHD1 (UniProt Q96BP2)	-0.069	0.059	0.009	-0.025	0.132	0.017	0.114	0.04	-0.037	-0.024
CSTF3 (UniProt Q12996)	0.001	0.045	0.078	-0.08	0.043	0.173	0.088	-0.051	-0.022	0.002
CIR1 (UniProt Q86X95)	-0.02	-0.039	0.256	0.078	-0.061	0.418	0.102	0.057	0.04	0.207
CASP3 (UniProt P42574)	0.107	0.048	0.005	0.066	-0.024	-0.002	-0.062	0.001	-0.014	-0.004
COCH (UniProt O43405)	0.126	0.01	0.029	-0.036	0.031	0.1	0.011	-0.139	-0.074	0.05
CPSF7 isoform 3 (UniProt Q8N684)	0.006	0.026	-0.018	0.032	-0.071	0.014	0.033	-0.014	-0.014	-0.044
CASTOR2 (UniProt A6NHX0)	0.042	0.039	0.027	0.036	-0.082	-0.092	-0.048	0.032	0.04	0
CDC37L1 (UniProt Q7L3B6)	-0.003	0.021	-0.093	-0.308 (active)	0.002	0.059	-0.058	-0.013	0.005	0.018
COX5B (UniProt P10606)	-0.076	0.113	-0.018	0.052	0	-0.046	-0.01	0.024	-0.033	0.006
